Bioassay records as filed in PubChem BioAssay.
Compounds with a hit are over-represented: about 5.2% of the library has one in this group of screens.
NR3A LBD binder: binders of NR3A ligand-binding domain, primary screen, biophysical, differential scanning fluorimetry, uHTS; Glutamate receptor ionotropic, NMDA 3A (GRIN3A) ligand-binding domain; NR3A LBD differential scanning fluorimetry, Tm shift; 0% = protein alone, 100% = glycine-bound protein; Tm shift relative to glycine control, % at 25 µM; actives 2.5% (n = 340,000); AID 1259313, 2017;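 active means melting temperature shift of at least 10% of the positive control shift, at one fixed dose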
SMARCA2 act: SMARCA2 (BRM) function activators, primary screen, cell-based, luminescence, high throughput. actives 1% (n = 370,000). activation, % at 9.1 µM. MG213 cells, MMTV-luciferase reporter, dexamethasone, overnight; in the data active means activation above about 7.8%;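 further: 0% = vehicle wells and 100% = reference activator wells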
Vif inh: HIV Vif self-association inhibitors, primary screen, imaging, HEK293T, single point; inhibition, % at 7.49 µM; actives 0.35% (n = 340,000); HEK293T cells, Vif self-association by quenched fluorescence, 24 h; in the data active means inhibition above about 50%, passing the limit was not always enough; inconclusive means no clear call, values can overlap the other calls; inactive means below about 31%
SKN-1 block: suppressors of acrylamide-induced Pgst-4::GFP reporter in worms, primary screen, SKN-1 inhibitor project, whole organism, uHTS, GFP/RFP fluorescence ratio, strain VP596 | C. elegans VP596 Pgst-4::GFP/RFP ratio, 24 h | actives 0.49% (n = 360,000) | inhibition, % at 21.8 µM;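 active means interference check ratio from 0.5 to 1.5 plus GFP to RFP signal ratio inhibition reaching or exceeding a fixed threshold, cut at about 30% in these data, passing the limit was not always enough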
NadD block: inhibitors of S. aureus NadD, primary screen, biochemical, colorimetric, uHTS | purified NadD enzyme, colorimetric absorbance read-out | actives 0.78% (n = 360,000) | inhibition, % at 20 µM | Nicotinate-nucleotide adenylyltransferase NadD (Staphylococcus aureus N315); in the data active means inhibition above about 26%
esBAF inh: Bmi1 luciferase reporter increase in mESCs, primary screen, esBAF inhibitor project, mouse ES cells, Bmi1 luciferase knock-in, single point; 24 h; 100% = twice the neutral-well signal; reporter increase, % at 12.5 µM; actives 2% (n = 350,000); in the data active means activation above about 40%; inconclusive means no clear call, values can overlap the other calls;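 further: 0% = median of the plate's neutral control wells and 100% = double that signal; a rise in the Bmi1 reporter signal indicates esBAF inhibition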
Ring1 derepress: Ring1 mRNA increase in mouse ESCs, confirmation, esBAF inhibitor project, cell-based, mouse ESC, RT-qPCR, cherry-pick. shares compounds with esBAF inh. mouse ESC E14, Ring1 mRNA RT-qPCR fold change. fold change at 33 µM. 550 tested, under 10 active. AID 743176, 2013;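 active means Ring1 gene expression raised more than 2-fold over untreated cells in both replicates at either tested dose; inconclusive means only one replicate above 2-fold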;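 further: Ring1 transcript normalised to actin housekeeping signal by TaqMan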
esBAF Fgf4 qPCR: Fgf4 mRNA decrease in mouse ESCs, confirmation, esBAF inhibitor project, cell-based, mouse ESC, RT-qPCR, cherry-pick. shares compounds with esBAF inh. mouse ESC E14, Fgf4 mRNA qPCR fold change; stronger effect = lower value. Fgf4 expression fold change at 33 µM. actives 4% (n = 550). AID 743177, 2013;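 active means Fgf4 expression under 0.8 fold of control in both repeat measurements at one or both tested doses; inconclusive means under 0.8 fold in just a single repeat measurement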;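 further: Fgf4 transcript normalised to actin in duplex TaqMan qPCR; cells exposed to compound for 24 h before lysis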
Bmi1 derepress: esBAF inhibition via Bmi1 de-repression, confirmation, cell-based, RT-qPCR, mouse ESC, single point, cherry-pick; 550 tested, under 10 active; mouse ESE14 ES cells, Bmi1 mRNA qPCR fold; stronger effect = higher value; fold change at 33 µM; AID 743180, 2013; shares compounds with esBAF inh;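 active means Bmi1 expression fold change above 6 at either tested concentration, seen in replicate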
A549 tox SP: A549 cell cytotoxicity, cytotoxicity control, plate reader, single point, cherry-pick; shares compounds with esBAF inh; cell viability change % (negative = cytotoxic), % at 25 µM, hits read low; 550 tested, under 10 active; call rule not given here
HepG2 cytotox SP: HepG2 cell cytotoxicity, cytotoxicity control, plate reader, single point, cherry-pick | actives 4% (n = 550) | activity change, negative = inhibition, % at 25 µM | shares compounds with esBAF inh | stronger effect = lower value | AID 743189, 2013; in the data active means activity change below about -50%
HEK293 cytotox SP: HEK293 cell cytotoxicity, cytotoxicity control, plate reader, single point, cherry-pick | activity change, negative = inhibition, % at 25 µM, hits read low | actives 3% (n = 550) | shares compounds with esBAF inh; in the data active means activity change below about -38%, passing the limit was not always enough
* marks the source's active call; other numbers are inactive results; ? = inconclusive; . = no result given.

SMILES | NR3A LBD binder | SMARCA2 act | Vif inh | SKN-1 block | NadD block | esBAF inh | Ring1 derepress | esBAF Fgf4 qPCR | Bmi1 derepress | A549 tox SP | HepG2 cytotox SP | HEK293 cytotox SP
COc1ccc(-c2cc(C(=O)Nc3cccnc3)no2)cc1OC | -1 | 6 | -8 | 6 | -3 | 65* | 1.4 | ? | 1.9 | -3 | -19 | 1
CC(C)COC(=O)N(C)C[C@H]1OCc2ccccc2-c2c(n(C)c3ccccc23)C(=O)N([C@@H](C)CO)C[C@H]1C | . | . | . | . | . | 1 | . | . | . | . | . | .
O=C(Oc1ccc2ccccc2c1Cl)N1CCCC1 | 2 | 7 | -15 | 12 | 1 | 9 | . | . | . | . | . | .
C[C@@H]1CCCCO[C@@H](CN(C)C(=O)Nc2ccc(F)cc2)[C@H](C)CN([C@@H](C)CO)C(=O)c2cc(NC(=O)Nc3ccc(F)cc3)ccc2O1 | . | . | . | . | . | 2 | . | . | . | . | . | .
C[C@@H]1CN([C@H](C)CO)C(=O)Cc2cc(NC(=O)Cc3ccccc3)ccc2O[C@H]1CN(C)C(=O)Nc1ccc(C(F)(F)F)cc1 | . | . | . | . | . | -1 | . | . | . | . | . | .
Cc1csc(-c2ccc3cc(Cl)cc(Cl)c3n2)n1 | . | -2 | 5 | 10 | 4 | 71* | 1.1 | 0.97 | 1.6 | -10 | 28 | -11
ON=C(CCc1ccccc1)c1ccccc1 | 0 | 8 | 3 | -4 | 2 | 74* | 1.1 | 1.1 | 1.9 | 3 | -21 | -2
Cc1ccc(NC(=O)NC2CCCCCCC2)cc1C | -4 | 4 | 1 | 0 | -6 | 61* | 1.5 | 0.94 | 1.6 | 10 | 4 | 1
COc1cccc(C(=O)Nc2ccc(Cl)c(C(F)(F)F)c2)c1 | 5 | 1 | . | 12 | -7 | 68* | 0.97 | 0.98 | 1.9 | -2 | -39 | -6
O=C(CCNS(=O)(=O)c1cccs1)N1CCc2ccccc2C1 | -1 | 1 | -7 | -27 | -4 | 68* | 1.2 | 0.97 | 1.6 | -13 | -26 | -5
O=C(CSc1ccc(-c2ccc3c(c2)OCO3)nn1)Nc1nccs1 | -1 | -1 | 16 | -4 | -9 | 15 | . | . | . | . | . | .
O=C(CN1CCc2ccccc21)NCc1ccc2c(c1)OCO2 | -1 | 3 | -4 | 5 | -2 | . | . | . | . | . | . | .
CN(C)C(=O)[C@@H]1[C@@H](CO)[C@@H]2Cn3c(ccc(C4=CCCCC4)c3=O)[C@@H]2N1Cc1ccccn1 | . | . | . | . | . | -2 | . | . | . | . | . | .
FC(F)Oc1ccccc1/C=N/Nc1nc2ccccc2o1 | -25 | 3 | -4 | 27 | -2 | 59* | 1.1 | 0.97 | 1.2 | 2 | 35 | 18
CN(c1cccc(NC(=O)c2ccc(C(C)(C)C)cc2)c1)S(C)(=O)=O | 3 | -1 | -21 | 1 | 2 | 73* | 1.2 | 0.82 | 2.3 | 11 | -23 | -43
CC(C)N1CC2(CC(c3ccccc3F)=NO2)CN1C(=O)c1ccc(C(C)(C)C)cc1 (stereo unspecified) | . | -2 | -1 | -9 | 5 | 75* | 0.92 | 0.89 | 1.7 | -6 | -1 | -9
O=C(C[C@@H]1CC[C@H]2[C@@H](COC[C@@H](O)CN2Cc2nccs2)O1)NCc1ccc(Cl)cc1 | . | . | . | . | . | -2 | . | . | . | . | . | .
CCNC(=O)C[C@@H]1CC[C@H]2[C@H](COc3ccc(NC(=O)Nc4c(C)noc4C)cc3C(=O)N2C)O1 | . | . | . | . | . | 0 | . | . | . | . | . | .
CCC(=O)Nc1cccc(-c2nnc(-c3ccccc3)o2)c1 | -1 | 2 | -3 | 4 | -3 | 74* | 1.2 | 1.1 | 1.2 | -11 | 15 | -1
CO[C@H](CN(C)C(=O)C1CCOCC1)[C@H](C)CN(C(=O)Nc1ccc(F)cc1)[C@@H](C)CO | . | . | . | . | . | 1 | . | . | . | . | . | .
CCOC(=O)C1=CCC(c2ccccc2)N(S(C)(=O)=O)C1 (stereo unspecified) | . | -2 | . | . | . | . | . | . | . | . | . | .
Cc1cccc(-c2noc(CCC(=O)N3CCN(c4cc(C)ccc4C)CC3)n2)c1 | 17* | 3 | . | 5 | 1 | 63* | 1 | 0.9 | 1.4 | 5 | 13 | -7
Cc1ccccc1S(=O)(=O)NCC[C@H]1CC[C@H](NS(=O)(=O)c2ccccc2C)[C@@H](CO)O1 | . | . | . | . | . | 0 | . | . | . | . | . | .
COc1ccc2c(c1)CC/C(=C/c1ccccn1)C2=O | 0 | 5 | 20 | -17 | 4 | 68* | 1.1 | 0.37* | 5 | -4 | -16 | -22
COc1ccc(NC(=O)N(C)C[C@@H]2Oc3c(NS(=O)(=O)c4ccccc4)cccc3C(=O)N([C@H](C)CO)C[C@H]2C)cc1 | . | . | . | . | . | -3 | . | . | . | . | . | .
SMILES | NR3A LBD binder | SMARCA2 act | Vif inh | SKN-1 block | NadD block | esBAF inh | Ring1 derepress | esBAF Fgf4 qPCR | Bmi1 derepress | A549 tox SP | HepG2 cytotox SP | HEK293 cytotox SP
C[C@H]1CN([C@@H](C)CO)C(=O)c2cc(NC(=O)NC3CCCCC3)ccc2O[C@H]1CN(C)C(=O)Nc1ccc2c(c1)OCO2 | . | . | . | . | . | 1 | . | . | . | . | . | .
CC(=O)n1nc(-c2ccccc2)nc1NCc1ccc(N(C)C)cc1 | 2 | 0 | 5 | 1 | -3 | 59* | 1.1 | 0.92 | 1.2 | -7 | 7 | -17
COc1ccccc1N1C(=O)S/C(=C\c2ccc(C)s2)C1=O | 2 | 2 | ? | 6 | -11 | 73* | 1 | ? | 1.5 | -3 | -21 | -1
Cc1noc(C)c1NC(=O)Nc1ccc2c(c1)CC(=O)N([C@@H](C)CO)C[C@H](C)[C@H](CN(C)Cc1ccc(Oc3ccccc3)cc1)O2 | . | . | . | . | . | -3 | . | . | . | . | . | .
S=C(NCCSCc1c(Cl)cccc1Cl)Nc1ccccc1 | 10 | -3 | -14 | 3 | -8 | 10 | . | . | . | . | . | .
c1ccc2cc(C3CCCCC3)ncc2c1 | 1 | 1 | 0 | 21 | -4 | 76* | 1.3 | ? | 1.5 | 2 | -41 | 13
